# This excerpt belongs to a sample that is enriched for hits.
# RMI FANCM FP: RMI-FANCM interaction inhibition; Fluorescence polarization, RMI core complex with F-MM2 peptide; hits give low values; FP signal (polarization) at 33 µM; 70,000 tested, 0.58% active; AID 1159607; in the data active means FP signal below about 40
# The depositor's hits bear a star; ! = a repeat was not active.
SMILES,RMI FANCM FP
COc1ccccc1-c1nnc(C2CCN(S(C)(=O)=O)CC2)s1,64
COC(=O)c1cnn(-c2ccc(Cl)cc2)c1N,70
O=C(CSc1nc2[nH]ncc2c(=O)[nH]1)NCc1ccco1,53
Cc1nc2ccccc2nc1C,53
Nc1nc2[nH]c(=O)cnc2c(=O)[nH]1,50
O=S(=O)(Cc1ccccc1Cl)NCC1CCN(Cc2cccs2)CC1,75
COc1ccc(-c2nc(SC(CC(=O)NCCc3ccccc3)c3cccs3)n[nH]2)cc1 (stereo not drawn),53
Fc1ccc2nc(Nc3nnc(-c4ccco4)o3)sc2c1,80
COc1ccc(SCC(=O)Nc2ccc(F)cc2F)cc1,52
CC(C)N1CCc2c(sc(NC(=O)c3ccc(S(=O)(=O)N4CCCCCC4)cc3)c2-c2nc3ccccc3s2)C1,3
c1ccc2c(-c3nnc(CN4CCOCC4)o3)cccc2c1,60
COc1ccc(-c2c3c(nc4sc(C(=O)c5ccc6c(c5)OCCO6)c(N)c24)CC(C)(C)CC3=O)cc1,-6*
N#Cc1cnn(-c2nnc(-c3ccc(F)cc3)c3ccccc23)c1N,74
O=C(Oc1cc(O)cc2c1C[C@@H](OC(=O)c1cc(O)c(O)c(O)c1)[C@@H](c1ccc(O)c(O)c1)O2)c1cc(O)c(O)c(O)c1,54
O=C(c1cccnc1Oc1ccccc1)n1ccc(-c2cccs2)n1,49
COc1ccc(-c2ccc(=O)n(CCNC(=O)NCc3ccccc3)n2)cc1OC,69
O=C(O)C1CCCN1C(=O)c1cccs1 (stereo not drawn),62
COc1ccc(S(=O)(=O)Nc2ccc3c(c2)N(C(C)=O)CC3)cc1F,73
CCOC(=O)c1c(NC(=O)c2ccc3ncsc3c2)sc2c1CCN(C(=O)OCC)C2,-5*
O=C(CSc1nnc2ccccn12)c1ccc(Oc2ccccc2)cc1,60
Nc1ncnc(Cl)c1N,17*
Cc1ccc(N=C2NC(=O)/C(=C/c3cccnc3)S2)cc1,64
CCN1CCC[C@H]1CNC(=O)c1cc(S(N)(=O)=O)ccc1OC,22*!
CC1CCc2c(sc3ncnc(SCC(=O)N4CCOCC4)c23)C1 (stereo not drawn),71
N#C/C(=C/c1ccc(-c2ccc(Cl)c(Cl)c2)o1)C(=O)Nc1ccccc1I,75
SMILES,RMI FANCM FP
N#CCn1cnc2c(-c3ccccc3)csc2c1=O,62
CCC(=O)Oc1ccc(N2C(=O)c3ccccc3C2=O)cc1,31*
Cc1ncc(CO)c(/C=C2\Oc3cc(O)ccc3C2=O)c1O,85
COc1cccc2cc(C(=O)Nc3nnc(-c4ccc(SC)cc4)o3)oc12,32*
CC(C)Cn1c(=O)c2ccc(C(=O)NC(C)C)cc2n2c(=O)n(CC#N)nc12,74
COc1cc(=O)n(-c2ccccc2)nc1C(=O)NC1CCCCC1,56
Cc1ccc(CNC(=O)Cn2c(C)nc3c(sc4ccccc43)c2=O)cc1,107
CCOC(=O)CCC(=O)NCc1ccc2[nH]c3c(c2c1)CCCC3,55
COCCN1CCCc2ccc(NS(=O)(=O)c3ccc(C(C)(C)C)cc3)cc21,61
CCC(C(=O)N1CC(=O)Nc2ccc(Br)cc2C1c1ccccc1)c1ccccc1 (stereo not drawn),78
COC(=O)c1c(NC(=O)CC2S/C(=N\N=C/c3ccc([N+](=O)[O-])cc3)NC2=O)sc2c1CCCC2 (stereo not drawn),14*
O=C(NN1C(=O)/C(=C\C=C\c2ccco2)SC1=S)c1ccc([N+](=O)[O-])cc1,21*
CCN(CC)CCN(C(=O)c1ccc(S(=O)(=O)N(CC)c2ccccc2)cc1)c1nc2cc3c(cc2s1)OCCO3,40*
c1ccc2nc3c4ccccc4c4ccccc4c3nc2c1,61
COc1cccc(-c2nc(SCCN3CCCC3)c3c(=O)n(C)c(=O)n(C)c3n2)c1,85
O=C(CSc1c[nH]c2ccccc12)Nc1ccc(Cl)c(Cl)c1,63
COc1ccccc1-c1ccc(N2CCC(C(=O)Nc3ccc(C(N)=O)cc3)CC2)nn1,75
Cn1nccc1C(=O)N1CCN(c2nc3c(S(C)(=O)=O)cccc3s2)CC1,72
CC(=O)O[C@H]1C[C@@H]2CC[C@@H]3[C@H](CC[C@@]4(C)[C@H]3C[C@H]([N+]3(C)CCCCC3)[C@@H]4OC(C)=O)[C@@]2(C)C[C@@H]1[N+]1(C)CCCCC1,56
COc1cccc(CCNC(=O)Cc2csc(NC(=O)c3ccccc3)n2)c1,59
CCOC(=O)N1CCc2c(sc(NC(=O)CS(=O)(=O)c3ccccc3)c2C#N)C1,65
O=C(CSc1nnc2nnc3ccccc3n12)N1CCOCC1,17*
CC(=O)ON1C(=O)c2cccc3c([N+](=O)[O-])ccc(c23)C1=O,-6*
Cc1ccccc1Oc1ccc(S(=O)(=O)N2CCCC2)cc1,70
Cc1ccc2oc(C(=O)NCc3cccs3)cc2n1,64
SMILES,RMI FANCM FP
CCOC(=O)c1c(N=c2oc3c(OC)cccc3cc2C(=O)Nc2ccc(C)cc2)sc2c1CCCC2,58
Cc1cc(C)cc(NC(=O)Cn2c(C)cc(C)c(-c3nc(-c4ccc(F)cc4)no3)c2=O)c1,91
C=CCn1c(SCC(=O)c2cc(C)n(-c3ccc(C)c(C)c3)c2C)nc2scc(-c3ccc(F)cc3)c2c1=O,86
Cc1ccc(N/C=C(\C#N)c2nc3ccccc3[nH]2)cc1,63
CCCOc1ccc(S(=O)(=O)Nc2ccc3c(c2)N(C(=O)C(C)(C)C)CC3)cc1,80
O=C(O)c1ccc(CNS(=O)(=O)c2cccc(C(F)(F)F)c2)cc1,72
O=C(/C=C\c1ccco1)/C=C/c1ccc(-c2ccc(Br)cc2)o1,8*
O=C1C=CC(=NS(=O)(=O)c2cc([N+](=O)[O-])ccc2Cl)C=C1,42
O=C1c2ccc(O)c(O)c2C(=O)c2c(O)ccc(O)c21,43
O=S1(=O)C=CC(N(c2ccc(F)cc2)S(=O)(=O)c2ccccc2)C1 (stereo not drawn),56
CN1CCN(C(CNC(=O)C(=O)Nc2ccc([N+](=O)[O-])cc2)c2ccc(F)cc2)CC1 (stereo not drawn),52
COc1ccc(NC(=O)CCCC(=O)O)c(OC)c1,61
O=C(CCSc1ccccc1)N(CCn1cccn1)c1nc2c(F)cccc2s1,70
Nc1nc2ncc(C(=O)O)nc2c(=O)[nH]1,53
COC(=O)c1ccc2nc(NC(=O)c3cc(-c4cccs4)nc4ccccc34)sc2c1,85
CCOC(=O)N1CCc2c(sc(NC(=O)CCSc3ccc(Cl)cc3)c2C(N)=O)C1,58
O=C(Nc1ccccc1[N+](=O)[O-])C(=O)N1CCN(c2ccccc2F)CC1,50
O=C(CNS(=O)(=O)c1ccc2c(c1)OCCO2)N1CCOC(c2ccccc2)C1 (stereo not drawn),75
CCOC(=O)C(=Cc1ccc(-c2ccccc2[N+](=O)[O-])o1)C(=O)OCC,58
O=C(Nc1ccc2c(c1)CCC(=O)N2Cc1ccccc1)c1ccc(F)cc1F,66
Cn1c(SCc2ccc([N+](=O)[O-])cc2)nc2c(c1=O)SCC2,55
CCn1c(/C=N\Nc2nc3ccccc3s2)nc2ccccc21,59
CC(=O)OC1C([N+]2(C)CCCCC2)C[C@H]2C3CC[C@H]4C[C@H](OC(C)=O)C([N+]5(C)CCCCC5)CC4(C)[C@H]3CCC12C (stereo partly drawn),-9*
CCOC(=O)c1c(NC(=O)c2ccc(Br)s2)sc(C)c1C,79
CC(=O)N1CCc2ccc(NC(=O)c3c(-c4ccccc4Cl)noc3C)cc21,66
COc1cccc(OC)c1C(=O)N[C@@H]1C(=O)N2[C@@H]1SC(C)(C)[C@@H]2C(=O)O,67
CC(C)c1cc(=O)[nH]c(-n2nc(-c3cccs3)cc2NC(=O)c2cccs2)n1,75
COc1ccc(N2C(=O)c3ccc(C(=O)c4ccc5c(c4)C(=O)N(c4ccc(OC)cc4)C5=O)cc3C2=O)cc1,6*
CCOC(=O)CCC(=O)OC1C(OC2C(C)C(OC3CC(C)(OC)C(O)C(C)O3)C(C)C(=O)OC(CC)C(C)(O)C(O)C(C)C(=O)C(C)CC2(C)O)OC(C)CC1N(C)C (stereo not drawn),63

# Compound activity: PubChem, Small Molecule Screening Facility, UW Madison
